One assay has as its target pT7_6His-AlfaTag-HOXD13 (human, UniProt P35453 263-343). Nature of the assay: PADIT-seq. To be noted: dsDNA, one strand shown.
In the next assay the target is pT7_6His-AlfaTag-ZIF268 (human, UniProt P18146 335-423). The assay can be described thus: PADIT-seq. To be noted: dsDNA, one strand shown.

Sequence of pT7_6His-AlfaTag-HOXD13 (P35453 263-343): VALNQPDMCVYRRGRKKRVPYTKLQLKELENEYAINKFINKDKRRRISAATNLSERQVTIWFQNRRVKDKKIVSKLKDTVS

As to “CTCGAGGATATCAAGATCTGGCCTCGGCCGCCGACGCGGAACCTCTAGCTAGCCGACTCACTATAGGGATAATCGCCCTGAGCAAAGACC”, the binding signal with pT7_6His-AlfaTag-HOXD13 is -0.893 ± 0.142 log2FC; in the assay with pT7_6His-AlfaTag-ZIF268, 0.21 ± 0.115 log2FC.

On to “CTCGAGGATATCAAGATCTGGCCTCGGCACTATAAAAGGAACCTCTAGCTAGCCGACTCACTATAGGGATAATCGCCCTGAGCAAAGACC”, for which the binding signal was 2.93 ± 0.0918 log2FC with pT7_6His-AlfaTag-HOXD13 and 0.0278 ± 0.1 log2FC with pT7_6His-AlfaTag-ZIF268.

As for “CTCGAGGATATCAAGATCTGGCCTCGGCCAAGTAAAAGGAACCTCTAGCTAGCCGACTCACTATAGGGATAATCGCCCTGAGCAAAGACC”, the binding signal in the assay with pT7_6His-AlfaTag-HOXD13 is 0.682 ± 0.11 log2FC; with pT7_6His-AlfaTag-ZIF268 it was 0.0157 ± 0.107 log2FC.

With “CTCGAGGATATCAAGATCTGGCCTCGGCTTATGGGCGGGAACCTCTAGCTAGCCGACTCACTATAGGGATAATCGCCCTGAGCAAAGACC”, the binding signal with pT7_6His-AlfaTag-HOXD13 stood at 1.03 ± 0.0902 log2FC; with pT7_6His-AlfaTag-ZIF268, 0.0657 ± 0.0898 log2FC.

In the case of “CTCGAGGATATCAAGATCTGGCCTCGGCGCGATTGCGGGAACCTCTAGCTAGCCGACTCACTATAGGGATAATCGCCCTGAGCAAAGACC”, the binding signal with pT7_6His-AlfaTag-HOXD13 was -0.695 ± 0.114 log2FC; with pT7_6His-AlfaTag-ZIF268 it was 0.187 ± 0.0941 log2FC.

“CTCGAGGATATCAAGATCTGGCCTCGGCCGCCTACGCGGAACCTCTAGCTAGCCGACTCACTATAGGGATAATCGCCCTGAGCAAAGACC”: the binding signal is -0.992 ± 0.109 log2FC with pT7_6His-AlfaTag-HOXD13 and 1.76 ± 0.0783 log2FC with pT7_6His-AlfaTag-ZIF268.

As for “CTCGAGGATATCAAGATCTGGCCTCGGCGAATGGGCGGGAACCTCTAGCTAGCCGACTCACTATAGGGATAATCGCCCTGAGCAAAGACC”, the binding signal with pT7_6His-AlfaTag-HOXD13 is -0.762 ± 0.106 log2FC; in the assay with pT7_6His-AlfaTag-ZIF268, 0.0552 ± 0.0878 log2FC.

“CTCGAGGATATCAAGATCTGGCCTCGGCCTTTTACGCGGAACCTCTAGCTAGCCGACTCACTATAGGGATAATCGCCCTGAGCAAAGACC”: the binding signal was 1.9 ± 0.0733 log2FC with pT7_6His-AlfaTag-HOXD13 and 0.0363 ± 0.0782 log2FC in the assay with pT7_6His-AlfaTag-ZIF268.

Consider “CTCGAGGATATCAAGATCTGGCCTCGGCGCGTTGGCGGGAACCTCTAGCTAGCCGACTCACTATAGGGATAATCGCCCTGAGCAAAGACC”, for which the binding signal in the assay with pT7_6His-AlfaTag-HOXD13 was -1.07 ± 0.16 log2FC; with pT7_6His-AlfaTag-ZIF268, 1.75 ± 0.117 log2FC.

For “CTCGAGGATATCAAGATCTGGCCTCGGCCGTTGGGCGGGAACCTCTAGCTAGCCGACTCACTATAGGGATAATCGCCCTGAGCAAAGACC”, the binding signal is -0.921 ± 0.107 log2FC in the assay with pT7_6His-AlfaTag-HOXD13 and 0.0419 ± 0.0862 log2FC with pT7_6His-AlfaTag-ZIF268.
